# Bioassay records deposited in PubChem BioAssay by National Center for Advancing Translational Sciences (NCATS).
# RXFP1 ag: activates the human relaxin receptor RXFP1 | Potency, µM (titrated, usually from 57.5 µM), inactives show at the highest dose activation, hits mostly activators | 0.3% of 370,000 active | Q9HBX9 | HEK293T-RXFP1 cAMP TR-FRET, 30 min; response scale: percent of porcine relaxin response, buffer zero; active = well fitted activation curve with a large enough effect; inconclusive = small, poorly fitted or top-dose-only effect; note: potency is the fitted concentration of half-maximal effect; % is set by controls: 0 for no effect and ±100 for the full control effect; nearly all actives have a fitted effect of over 60% in size
#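 cAMP rise read by TR-FRET after 30 min, 37C compound exposure (up to 58 uM) in RXFP1-transfected HEK293 cells with Ro 20174 present. EC50 from Hill-equation fits, with 29 nM porcine relaxin as 100% and buffer as basal.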
# TSHR antag: blocks TSH signaling through the human TSH receptor; 0.2% of 330,000 active; AID 504810; TSHR-expressing cells, TSH-stimulated cAMP HTRF, 2 h; hits give low values; activity change, negative = inhibition, % at 11.5 µM;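 active = activity change below a set negative limit, meaning inhibition stronger than a set level, cut at about -70% in these data; inconclusive = activity change between two set negative limits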; note: % is set by controls: 0 for no effect and ±100 for the full control effect
# Target sequence (P16473 whole entry, looked up): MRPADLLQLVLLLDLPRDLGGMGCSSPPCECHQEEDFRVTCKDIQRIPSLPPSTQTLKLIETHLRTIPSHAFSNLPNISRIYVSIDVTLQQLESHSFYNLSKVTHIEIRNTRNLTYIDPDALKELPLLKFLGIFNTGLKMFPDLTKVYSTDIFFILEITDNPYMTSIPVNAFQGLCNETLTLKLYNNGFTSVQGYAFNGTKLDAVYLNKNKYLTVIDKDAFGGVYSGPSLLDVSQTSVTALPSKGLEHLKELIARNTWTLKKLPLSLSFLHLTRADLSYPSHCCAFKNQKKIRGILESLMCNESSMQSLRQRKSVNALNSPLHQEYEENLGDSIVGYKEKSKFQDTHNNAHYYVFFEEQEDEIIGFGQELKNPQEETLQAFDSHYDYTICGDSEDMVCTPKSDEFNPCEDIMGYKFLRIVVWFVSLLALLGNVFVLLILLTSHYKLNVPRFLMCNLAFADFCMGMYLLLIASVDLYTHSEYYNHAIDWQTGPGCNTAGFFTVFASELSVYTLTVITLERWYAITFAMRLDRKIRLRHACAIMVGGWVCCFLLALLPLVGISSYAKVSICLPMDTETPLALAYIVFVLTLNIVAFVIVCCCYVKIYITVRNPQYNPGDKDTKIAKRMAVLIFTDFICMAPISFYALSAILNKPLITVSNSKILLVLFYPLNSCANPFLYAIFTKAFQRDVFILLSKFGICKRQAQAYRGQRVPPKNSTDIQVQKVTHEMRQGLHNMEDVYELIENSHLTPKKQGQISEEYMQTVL
#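 Cell-based HTRF cAMP assay; TSHR cells + compound, TSH EC80 (4nM final), 2 h, 37 deg C. Lysis with anti-cAMP cryptate and cAMP-d2, 30 min RT, read 665/620 nm.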
# gsp antagonist: antagonists of gsp mutant (McCune-Albright syndrome) | gsp-mutant cells, cAMP HTRF, 30 min | Potency, µM (doses to about 76.9 µM), for inactives: top-dose activity change, negative = inhibition, hits mostly inhibitors | 0.4% of 340,000 active | AID 624288; calls by dose curve; cell line not stated here;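 note: intracellular cAMP measured with PDE inhibitor Ro 20-1724 present during compound exposure; potency is the fitted concentration of half-maximal effect; % is set by controls: 0 for no effect and ±100 for the full control effect; nearly all actives have a fitted effect of over 65% in size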
#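 Measurement of cellular cAMP by homogeneous time-resolved fluorescence following a 30 min compound exposure at 37C. The PDE inhibitor […] was present throughout; the assay buffer was DPBS with 0.05% BSA and 0.005% Tween 20.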
# RXFP1 antagonist: RXFP1 (human) relaxin receptor antagonism; Q9HBX9; HEK293-RXFP1, relaxin-stimulated cAMP HTRF, 30 min; hits give low values; activity change, negative = inhibition, % at 57.5 µM; 0.59% of 350,000 active; AID 1259400;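 active = activity change of -60% or lower, but not beyond a set lower limit; inconclusive = change between -60% and -40%, or beyond the set limit; inactive = change above -40%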; note: % is set by controls: 0 for no effect and ±100 for the full control effect
# gsp agonist: activates gsp, the McCune-Albright syndrome mutation; 0.13% of 340,000 active; gsp mutant cells, cAMP HTRF, 30 min; Potency, µM (highest dose often 76.9 µM), for the others: at the highest dose activation (cAMP increase), usual class: activators; active = well fitted activation curve with a large enough effect; inconclusive = small, poorly fitted or top-dose-only effect, or another doubt; inactive = no such curve, though single readings can be large or run the other way; cell line not stated here;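 note: phosphodiesterase inhibitor Ro 20-1724 added with compounds to block cAMP breakdown; potency is the fitted concentration of half-maximal effect; nearly all actives have a fitted effect of over 60% in size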
#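 Cells stably selected in G418 were plated at 2000/well, grown 16-24 hr, then given compounds in DMSO with the PDE inhibitor […] (300 uM solution added) for 30 min at 37C; cAMP was read by HTRF.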
# Akt phos inh: inhibitors of Akt phosphorylation. activity change, % for hits at 50 µM. Neuro2A IGF-stimulated pAkt S473 HTRF, 20 min; hits give low values. 0.32% of 360,000 active. AID 651550; in the data active = activity change below about -80%; inconclusive = mostly about -51% to -80%; note: % is set by controls: 0 for no effect and ±100 for the full control effect
#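 Single-point screen (50 µM final compound) in Neuro2A cells stimulated 20 min with 6 nM IGF at 37 deg C. After lysis, Ser473-phosphorylated Akt read by HTRF (ex 330 nm, em 615/665 nm) as the 665/615 ratio.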
# * marks the source's active call; other numbers are inactive results; i = inactive; ? = inconclusive; . = no result given; [ ] = another dose, or the depositor's remark. Only some compounds are listed: those with a hit (about 1.3% of all), similar ones and a draw of the others.
SMILES,RXFP1 ag,TSHR antag,gsp antagonist,RXFP1 antagonist,gsp agonist,Akt phos inh
Cc1cc(OCc2cc(C(=O)N(C)C(C)c3ccccn3)no2)cc(C)c1Cl (stereo unspecified),1%,-98*,?,-31,?,i
N#CCCC(CCC#N)(CCC#N)c1cc[n+](CCc2ccccn2)cc1,1%,-6,-2%,.,-16%,i
Nc1nnnn1/N=C/c1ccco1,2%,4,-1%,11,8%,-130%*
COc1ccc(NC(=O)CN(C)C(=O)c2cc(S(=O)(=O)N3CCCCCC3)ccc2OC)cc1,0%,1,-2%,-72*,3%[15.4 µM],i
O=C(Nc1ccccc1-c1nc2ccccc2s1)c1ccco1,20%,-19,24%,-2,25µM*,i
C/C(=N\NC(=O)c1nnn(-c2nonc2N)c1CN(C)c1ccccc1)c1ccc(O)cc1,0%,-1,-30%,2,-18%,i
CCOc1ccc(C(=O)NCCN(C)C)cc1,1%,4,10%,-2,-16%,i
COC(=O)C1=C(C)N(C)C(C)=C(C(=O)OC)C1c1ccc(Cl)cc1,0%,6,-4%,-16,12%,i
Cn1c(=O)c(Sc2ccccc2)c(O)c2ccccc21,?,16,-9%,10,?,i
COc1cccc(C(=O)N(Cc2nc(-c3ccc(C)cc3)no2)C(C)C)c1,-1%,-10,-5%,6,-16%,-100%*
CCCC(=O)NC(c1ccccc1Cl)c1ccc2cccnc2c1O (stereo unspecified),1%,-2,-6%,-82*,14%,i
C=CCOc1c(Cl)cc(CNc2ccc(C)c(Cl)c2)cc1OC,3%,-1,.,.,.,.
COc1ccccc1Oc1ccc2c(c1)C(=O)N(c1cccc(O)c1)C2=O,3%,-7,?,-13,-5%,.
Cc1ccccc1Cn1c(NC2CCCC2)nc2c1c(=O)[nH]c(=O)n2C,0%,2,-36%,-1,-37%,i
CC(C)Oc1ccc(C(=O)NC2CCCCC2)cc1,0%,-10,-1%,-7,-5%,i
O=C(N/N=C/c1cccnc1)c1ccc([N+](=O)[O-])cc1Cl,-1%,3,9%,2,-3%,-83%*
Cc1cccc(-n2c(-c3csc4ccccc34)n[nH]c2=S)c1,3%,-8,-8%,-117*,-8%,i
Cc1cccc(C(=O)Nc2ccc3nc(SCC(=O)N4CCCC4)sc3c2)c1,-2%,.,.,-66*,.,.
Cc1cc(OC(C)C(=O)N(Cc2ccc(N(C)C)cc2)Cc2ccco2)ccc1Cl (stereo unspecified),-3%,.,.,-15,.,.
CN1CCC2(CCN3CCc4c(oc5ccccc45)C3C2)N(C)C1=O (stereo unspecified),.,-16,.,.,.,.
Cc1ccc2c(c1)c1c(n2CC(O)Cn2ccnc2C)C(=O)CCC1 (stereo unspecified),-3%,-4,7%,4,-3%,.
COC(=O)c1ccc(COc2ccc(C(=O)c3ccccc3)cc2)o1,0%,-36,3%,-28,5%,i
O=C(c1ccc2c(=O)n3c(nc2c1)CCCCC3)N1CCN(c2ccccc2)CC1,0%,1,-4%,-13,-22%[15.4 µM],i
Cc1ccc(N2CC(C(=O)N3CCCCCC3)CC2=O)cc1 (stereo unspecified),-2%,10,-15%,4,-17%,i
COc1ccc(/C=N/NC(=O)c2cc(C)oc2C)cc1OCc1ccccc1,3%,-13,13µM*,-17,7%,i
SMILES,RXFP1 ag,TSHR antag,gsp antagonist,RXFP1 antagonist,gsp agonist,Akt phos inh
O=C(CCCc1nc(-c2ccco2)no1)Nc1ccccc1[N+](=O)[O-],2%,.,.,3,.,.
CCOC(=O)c1ccc(O)c(O)c1,.,.,.,12,.,.
NC(=O)CCCCC1CCSS1 (stereo unspecified),.,.,.,-101*,.,.
c1cc2[nH]snc2c2nc(C3CC3)nc12,5%,0,5%,-15,25µM*,i
CCc1nnc(NC(=O)C2=CCN(S(=O)(=O)c3ccccc3)CC2)s1,-3%,-9,4%,-9,-12%,i
CCCCOC(=O)c1ccc(NC(=O)c2c(OC)cccc2OC)cc1,0%,-14,-17%,-6,11µM*,i
COCC(=O)Nc1ncc(S(=O)(=O)c2ccc([N+](=O)[O-])cc2)s1,1%,-4,0%,-7,6%[15.4 µM],i
CC(C)CCN1C(=O)c2ccc(C(=O)Nc3ccc(Br)cc3C(=O)O)cc2C1=O,0%,-36,35µM*,-7,5%,i
CC(C)(C)C(=O)NC(=S)NNC(=O)c1ccncc1,2%,4,0%,6,-1%,i
O=C(Nc1ccc2oc(-c3cc(Br)ccc3Cl)nc2c1)c1cc2ccccc2o1,20µM*,.,.,5,.,.
O=C(CCc1ccccc1)NCCS(=O)(=O)N1CCN(c2ccccc2)CC1,0%,.,-3%,-5,18%[15.4 µM],i
O=C(CSc1ccc2nnc(-c3ccccn3)n2n1)Nc1ccccc1,23%,9,14%,2,-20%[15.4 µM],i
NC(=O)CC12CC3CC(C1)CC(CC(N)=O)(C3)C2,1%,-6,-7%,-1,-29%,-82%*
Cc1nc2ccccc2c2oc(C(=O)NCC3COc4ccccc4O3)cc12 (stereo unspecified),0%,-28,40µM*,-84*,?,i
CCCCCCCCCCCCOCCO,.,.,.,-8,.,.
Cn1c(=O)c(C(=O)COc2ccc(C#N)cc2)c(N)n(Cc2ccccc2)c1=O,18µM*,4,-1%,31,?,i
Cn1c(=O)c(C(=O)c2ccccc2)nc2ccccc21,2%,7,-9%[15.4 µM],-9,11%,i
Cc1ccc2cc(CCNC(=O)c3cc4ccccc4o3)c(=O)[nH]c2c1C,1%,-3,35µM*,.,6%,i
COc1ccc(-c2nnc(SCC(=O)Oc3c(C)cccc3C)o2)cc1OC,-2%,.,.,-4,.,.
NCCNC(=O)Cc1ccc(NC(=O)Cc2ccc(Nc3ncnc4c3ncn4[C@@H]3O[C@H](CO)[C@@H](O)[C@H]3O)cc2)cc1,1.4µM*,6,16%,.,.,i
O=C1CCSC2(C(=O)N(Cc3ccc(F)cc3)c3ccccc32)N1c1ccc(Cl)cc1 (stereo unspecified),0%,.,.,-79*,.,.
